Source: the supplement of paper PMC11219838
A number with no mark means an inactive call.

What follows are compounds tested on Caenorhabditis elegans dauer (daf-2(e1370)) (assay: proportion of mobile C. elegans dauer larvae relative to DMSO control (fraction of DMSO control); higher = more viable, less nematicidal, active = 0.63 or less; extreme values may be limits of the assay). Conditions: 60 µM; 5 days; temperature: 20 °C.
Experimental: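 DODA library (846 commercial 1,3,4- and 1,2,4-oxadiazole compounds plus commercial nematicide controls) screened at a single dose of 60 µM (0.6% DMSO) in 96-well plates, two biological replicates. Read-outs: C. elegans N2 L1 survival/reproduction score at day 6, 20 °C (0: 0-10 worms, 1: 11-20, 2: 21-50, 3: >50, 4: overgrown/starved). C. elegans daf-2 dauer, D. dipsaci and M. hapla J2 mobility at day 5, 20 °C, and P. penetrans mobility at day 5, 20 °C, each relative to DMSO controls. M. hapla egg hatching at day 12, 25 °C, relative to the mean of 8 DMSO wells on the same plate.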

`COc1cccc(-c2nc(-c3ccc(Cl)cc3)no2)c1` and `COc1ccc(-c2noc(-c3cccc(F)c3)n2)cc1` are the same in “proportion of mobile C. elegans dauer larvae” value (from here on “proportion”): 1 for the first, 1 for the second.

`CC(=O)c1cccc(NC(=O)CSc2nnc(-c3ccccc3)o2)c1` and `O=C(CSc1nnc(-c2cccc(Cl)c2)o1)Nc1ccccc1` are the same in “proportion” value: 1 for the first, 1 for the second.

`Cc1cc(C)cc(-c2nc(-c3ccc(Cl)cc3)no2)c1` and `Cc1cccc(-c2noc(-c3cccc(Br)c3)n2)c1` are the same in “proportion” value: 1 for the first, 1 for the second.

`Cc1cc(NC(=O)CSc2nnc(-c3ccc(Cl)cc3Cl)o2)no1` and `COc1ccc(-c2nnc(SCC(=O)Nc3ccc(Br)c(C)c3)o2)cc1` are the same in “proportion” value: 1 for the first, 1 for the second.

`CCOc1nc(-c2ccc(C)cc2)ccc1-c1noc(-c2ccncc2)n1` and `Cc1ccc(-c2nc(-c3ccc(Br)cc3)no2)cc1` are the same in “proportion” value: 1 for the first, 1 for the second.

`Brc1ccc(-c2nc(-c3ccccc3)no2)cc1` and `Brc1cccc(-c2nc(-c3cccnc3)no2)c1` are the same in “proportion” value: 1 for the first, 1 for the second.

`c1ccc(-c2noc(CSc3nc4ccccc4[nH]3)n2)cc1` and `Cc1ccccc1-c1noc(CSc2nc3ccccc3[nH]2)n1` are the same in “proportion” value: 1 for the first, 1 for the second.

`COc1ccc(-c2nnc(SCc3csc(N)n3)o2)cc1` and `COc1ccc(-c2nnc(SCc3cccc(C#N)c3)o2)cc1` are the same in “proportion” value: 1 for the first, 1 for the second.

`COc1ccc(-c2noc(-c3ccccc3C(=O)Nc3cccc(C)c3C)n2)cc1` and `COc1ccc(-c2nc(-c3ccccc3Cl)no2)cc1` are the same in “proportion” value: 1 for the first, 1 for the second.

`Cc1cccc(-c2nc(-c3ccc4c(c3)OCO4)no2)c1` and `Cc1ccc(-c2nc(-c3cccnc3)no2)cc1Cl` are the same in “proportion” value: 1 for the first, 1 for the second.

`FC(F)(F)c1cccc(-c2noc(-c3ccccc3Cl)n2)c1` and `COc1ccccc1-c1nc(-c2cccc(Br)c2)no1` are the same in “proportion” value: 1 for the first, 1 for the second.

`COc1ccccc1OCc1nc(-c2cccc(Br)c2)no1` and `CCc1ccc(OCc2nc(-c3cccc(OC)c3)no2)cc1` are the same in “proportion” value: 1 for the first, 1 for the second.

`O=C(CSc1nnc(-c2cccc(Br)c2)o1)c1ccccc1` and `O=C(CSc1nnc(-c2ccccc2)o1)NCc1ccccc1` are the same in “proportion” value: 1 for the first, 1 for the second.

`Cc1ccc(C(=O)CSc2nnc(-c3ccco3)o2)o1` and `CCN(CC)C(=O)CSc1nnc(-c2ccc(Br)cc2)o1` are the same in “proportion” value: 1 for the first, 1 for the second.

`Cc1ccccc1-c1noc(-c2ccccc2C(=O)NCc2ccccc2)n1` and `O=C(c1ccccc1-c1nc(-c2ccccc2)no1)N1CCCCC1` are the same in “proportion” value: 1 for the first, 1 for the second.

`CCOc1cc(C#N)ccc1OCc1nc(-c2cccs2)no1` and `N#Cc1ccc(OCc2nc(-c3cccs3)no2)cc1` are the same in “proportion” value: 1 for the first, 1 for the second.

`Cc1cccc(OC(C)c2nc(-c3cccnc3)no2)c1` (stereo not given) and `Cc1cc(OCc2nc(-c3ccncc3)no2)cc(C)c1Br` are the same in “proportion” value: 1 for the first, 1 for the second.

`Cc1ccc(-c2noc(COc3ccc(Br)cc3)n2)cc1` and `Cc1ccc(-c2noc(CSc3nc4ccccc4[nH]3)n2)cc1` are the same in “proportion” value: 1 for the first, 1 for the second.

`COC(=O)c1ccc(CSc2nnc(-c3ccncc3)o2)cc1` and `Clc1ccc(-c2nnc(SCc3ccccc3)o2)cc1` are the same in “proportion” value: 1 for the first, 1 for the second.

Going from `O=C(CSc1nnc(-c2ccc(Cl)cc2)o1)NCc1ccccc1` to `COc1ccc(-c2noc(C3CCCCC3)n2)cc1`, the “proportion” value falls from 1 to 0.779.
